Inconclusive results are not listed. Where a call stands in place of a potency, no number is given. The source made the active and inactive calls. Calls come from the whole dose curve; tested in HEK293 reporter line.
Assay: qHTS for Inhibitors of the Functional Ribonucleoprotein Complex (vRNP) of Lassa (LASV) Arenavirus: Viability assay - alamar blue signal for LASV Primary Screen (AID 1347083)
Conditions: cell viability, alamar blue fluorescence (LASV minigenome counter-screen); series mostly up to 57.5 µM
Note: nearly all actives have a fitted effect of over 80% in size.

Compound	Potency	activity change, negative = reduced viability
OC[C@H]1O[C@@H](Oc2ccc(O)cc2)[C@H](O)[C@@H](O)[C@@H]1O	inactive	–
CC1(C)Oc2ccc(C#N)cc2[C@@H](N2CCCC2=O)[C@@H]1O	inactive	–
CC(=O)SCC(CC(=O)c1ccc(C)cc1)C(=O)O (stereo not drawn)	inactive	–
NC/C=C/C(=O)O	inactive	–
NS(=O)(=O)c1cc(C2(O)NC(=O)c3ccccc32)ccc1Cl (stereo not drawn)	inactive	–
CO[C@@]1(NC(=O)Cc2cccs2)C(=O)N2C(C(=O)O)=C(COC(N)=O)CS[C@@H]21	inactive	–
CC(C)NCC(O)c1ccc(NS(C)(=O)=O)cc1 (stereo not drawn)	inactive	–
CCOC(=O)C1=C[C@@H](OC(CC)CC)[C@H](NC(C)=O)[C@@H](N)C1	inactive	–
CC(C)(C)NCC(O)COc1cccc2c1C[C@H](O)[C@H](O)C2 (stereo partly drawn)	inactive	–
COc1cc(NS(=O)(=O)c2ccc(N)cc2)nc(C)n1	inactive	–
Cc1onc(-c2ccccc2)c1C(=O)Cl	inactive	–
O=C(Oc1ccccc1C(=O)O)c1ccccc1O	inactive	–
O=c1[nH]c(=O)n([C@H]2C[C@H](O)[C@@H](CO)O2)cc1I	inactive	–
Cn1c([N+](=O)[O-])cnc1COC(N)=O	inactive	–
O=C(O)CCCC[C@@H]1SC[C@@H]2NC(=O)N[C@@H]21	inactive	–
COc1c2occc2cc2ccc(=O)oc12	inactive	–
NS(=O)(=O)c1cc(C(=O)NN2C[C@H]3[C@H]4CCC(C4)[C@H]3C2)ccc1Cl	inactive	–
CC(C)CN(C[C@@H](O)[C@H](Cc1ccccc1)NC(=O)O[C@H]1CO[C@H]2OCC[C@H]21)S(=O)(=O)c1ccc(N)cc1	inactive	–
CC(C)c1ccc2oc3nc(N)c(C(=O)O)cc3c(=O)c2c1	inactive	–
O=C(Oc1ccccc1)c1ccccc1O	inactive	–

Compound	Potency	activity change, negative = reduced viability
NC(=O)c1ncn([C@@H]2O[C@H](CO)[C@@H](O)[C@H]2O)c1O	inactive	–
COc1ccc(C2C(=O)c3ccccc3C2=O)cc1	inactive	–
NCCNCCNCCNCCN	–	1.27% [at 11.5 µM] (inactive)
NC(=S)N/N=C/c1cccnc1	inactive	–
CCCc1nn(C)c2c(=O)[nH]c(-c3cc(S(=O)(=O)N4CCN(C)CC4)ccc3OCC)nc12	inactive	–
CC(=O)O[C@@H]1C(=O)O[C@@H]2[C@H]1OC(=O)[C@@H]2OC(C)=O	inactive	–
Cc1cccn2c(=O)c(-c3nnn[nH]3)cnc12	inactive	–
CCOC(=O)/C=C(C)/C=C/C=C(C)/C=C/c1c(C)cc(OC)c(C)c1C	inactive	–
CN[C@@H]1[C@H](O)[C@H](NC)[C@H]2O[C@@]3(O)C(=O)C[C@@H](C)O[C@H]3O[C@@H]2[C@H]1O	inactive	–
Cn1cc(S(C)=O)c(=O)c2ccc(F)cc21 (stereo not drawn)	inactive	–
CC(N)CCCC(C)(C)O (stereo not drawn)	inactive	–
C=CCN1CCc2nc(N)sc2CC1	inactive	–
Nc1ccc(S(=O)(=O)Nc2ccccn2)cc1	inactive	–
CC(=O)Nc1ccc(C(=O)O)cc1	inactive	–
CC(=O)OCC(=O)[C@H]1CC[C@H]2[C@@H]3CCC4=CC(=O)CC[C@]4(C)[C@H]3CC[C@]12C	inactive	–
C[C@H]1C[C@@H]2[C@H]([C@@H](O)C[C@@]3(C)[C@H]2CC[C@]3(O)C(=O)CO)[C@@]2(C)C=CC(=O)C=C12	inactive	–
NC(=O)CC[C@@H]1NC(=O)[C@H](Cc2ccccc2)NC(=O)[C@H](Cc2ccc(O)cc2)NC(=O)CCSSC[C@@H](C(=O)N2CCC[C@H]2C(=O)N[C@@H](CCCN=C(N)N)C(=O)NCC(N)=O)NC(=O)[C@H](CC(N)=O)NC1=O	inactive	–
Cc1oc(=O)oc1CN1CCN(c2cc3c(cc2F)c(=O)c(C(=O)O)c2n3C(C)S2)CC1 (stereo not drawn)	inactive	–
N#CCC(=O)NN	inactive	–

Assay: qHTS for Inhibitors of the Functional Ribonucleoprotein Complex (vRNP) of Lymphocytic Choriomeningitis Arenaviruses (LCMV): Viability assay - alamar blue signal for LCMV Primary Screen (AID 1347085)
Conditions: alamar blue viability counter-screen, LCMV vRNP screen cells; series mostly up to 57.5 µM

Compound	Potency	activity change, negative = lower viability
OC[C@H]1O[C@@H](Oc2ccc(O)cc2)[C@H](O)[C@@H](O)[C@@H]1O	inactive	–
CC1(C)Oc2ccc(C#N)cc2[C@@H](N2CCCC2=O)[C@@H]1O	inactive	–
CC(=O)SCC(CC(=O)c1ccc(C)cc1)C(=O)O (stereo not drawn)	inactive	–
NC/C=C/C(=O)O	inactive	–
NS(=O)(=O)c1cc(C2(O)NC(=O)c3ccccc32)ccc1Cl (stereo not drawn)	inactive	–
CO[C@@]1(NC(=O)Cc2cccs2)C(=O)N2C(C(=O)O)=C(COC(N)=O)CS[C@@H]21	inactive	–
CC(C)NCC(O)c1ccc(NS(C)(=O)=O)cc1 (stereo not drawn)	inactive	–
CCOC(=O)C1=C[C@@H](OC(CC)CC)[C@H](NC(C)=O)[C@@H](N)C1	inactive	–
CC(C)(C)NCC(O)COc1cccc2c1C[C@H](O)[C@H](O)C2 (stereo partly drawn)	inactive	–
COc1cc(NS(=O)(=O)c2ccc(N)cc2)nc(C)n1	inactive	–
Cc1onc(-c2ccccc2)c1C(=O)Cl	inactive	–
O=C(Oc1ccccc1C(=O)O)c1ccccc1O	inactive	–
O=c1[nH]c(=O)n([C@H]2C[C@H](O)[C@@H](CO)O2)cc1I	inactive	–
Cn1c([N+](=O)[O-])cnc1COC(N)=O	inactive	–
O=C(O)CCCC[C@@H]1SC[C@@H]2NC(=O)N[C@@H]21	inactive	–
COc1c2occc2cc2ccc(=O)oc12	inactive	–
NS(=O)(=O)c1cc(C(=O)NN2C[C@H]3[C@H]4CCC(C4)[C@H]3C2)ccc1Cl	inactive	–
CC(C)CN(C[C@@H](O)[C@H](Cc1ccccc1)NC(=O)O[C@H]1CO[C@H]2OCC[C@H]21)S(=O)(=O)c1ccc(N)cc1	inactive	–
CC(C)c1ccc2oc3nc(N)c(C(=O)O)cc3c(=O)c2c1	inactive	–
O=C(Oc1ccccc1)c1ccccc1O	inactive	–

Compound	Potency	activity change, negative = lower viability
NC(=O)c1ncn([C@@H]2O[C@H](CO)[C@@H](O)[C@H]2O)c1O	inactive	–
COc1ccc(C2C(=O)c3ccccc3C2=O)cc1	inactive	–
NCCNCCNCCNCCN	–	2.19% [at 11.5 µM] (inactive)
NC(=S)N/N=C/c1cccnc1	inactive	–
CCCc1nn(C)c2c(=O)[nH]c(-c3cc(S(=O)(=O)N4CCN(C)CC4)ccc3OCC)nc12	inactive	–
CC(=O)O[C@@H]1C(=O)O[C@@H]2[C@H]1OC(=O)[C@@H]2OC(C)=O	inactive	–
Cc1cccn2c(=O)c(-c3nnn[nH]3)cnc12	inactive	–
CCOC(=O)/C=C(C)/C=C/C=C(C)/C=C/c1c(C)cc(OC)c(C)c1C	inactive	–
CN[C@@H]1[C@H](O)[C@H](NC)[C@H]2O[C@@]3(O)C(=O)C[C@@H](C)O[C@H]3O[C@@H]2[C@H]1O	inactive	–
Cn1cc(S(C)=O)c(=O)c2ccc(F)cc21 (stereo not drawn)	inactive	–
CC(N)CCCC(C)(C)O (stereo not drawn)	inactive	–
C=CCN1CCc2nc(N)sc2CC1	inactive	–
Nc1ccc(S(=O)(=O)Nc2ccccn2)cc1	inactive	–
CC(=O)Nc1ccc(C(=O)O)cc1	inactive	–
CC(=O)OCC(=O)[C@H]1CC[C@H]2[C@@H]3CCC4=CC(=O)CC[C@]4(C)[C@H]3CC[C@]12C	inactive	–
C[C@H]1C[C@@H]2[C@H]([C@@H](O)C[C@@]3(C)[C@H]2CC[C@]3(O)C(=O)CO)[C@@]2(C)C=CC(=O)C=C12	inactive	–
NC(=O)CC[C@@H]1NC(=O)[C@H](Cc2ccccc2)NC(=O)[C@H](Cc2ccc(O)cc2)NC(=O)CCSSC[C@@H](C(=O)N2CCC[C@H]2C(=O)N[C@@H](CCCN=C(N)N)C(=O)NCC(N)=O)NC(=O)[C@H](CC(N)=O)NC1=O	inactive	–
Cc1oc(=O)oc1CN1CCN(c2cc3c(cc2F)c(=O)c(C(=O)O)c2n3C(C)S2)CC1 (stereo not drawn)	inactive	–
N#CCC(=O)NN	inactive	–

From PubChem BioAssay (NCATS)
